Measurements reported in PubChem BioAssay (Tox21).
Inconclusive results are not listed. Calls of active or inactive are those of the source. Unless noted, the call rests on the fitted dose curve.

Experiments:
[1] = qHTS assay to identify small molecule agonists of the vitamin D receptor (VDR) signaling pathway - cell viability counter screen (AID 743224; active means well fitted curve in the direction sought with a large enough effect in the repeat runs; an effect the other way counts as inactive or inconclusive; further: nearly all actives have a fitted effect of over 50% in size); details: VDR-bla HEK293T viability, CellTiter-Glo luminescence, 16 h; series mostly up to 62.6 µM
Procedure, shortened: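 Counter screen run in the same wells as the VDR-bla reporter assay: CellTiter-Glo luminescence, 30 min at room temperature, after 16 h compound treatment at 37C of cells pre-plated for 4 h.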

[2] = qHTS assay to identify small molecule antagonists of the vitamin D receptor (VDR) signaling pathway - cell viability counter screen (AID 743225; active means well fitted curve in the direction sought with a large enough effect in the repeat runs; an effect the other way counts as inactive or inconclusive; further: nearly all actives have a fitted effect of over 50% in size); details: VDR-bla HEK293T viability, CellTiter-Glo luminescence, 16 h; series mostly up to 61 µM
Procedure, shortened: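 In this counter screen, VDR-bla HEK 293T cells receive test compound plus 3 nM final calcitriol for 16 h at 37C. Room-temperature steps of 2 h with the beta-lactamase substrate, then 30 min with CellTiter-Glo, precede the luminescence read.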

[3] = qHTS assay to identify small molecule agonists of the NFkB signaling pathway (AID 1159509; active means well fitted curve in the direction sought with a large enough effect in the signal ratio in the repeat runs, not every such curve was filed as active; the % refers to the signal ratio); details: NFkB-bla ME-180 cells, beta-lactamase FRET ratio, 5 h; series mostly up to 61 µM
Procedure, shortened: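 Readout: FRET fluorescence, 405 nm excitation, 460/530 nm emission; beta-lactamase expression disrupts FRET. Cells: ME-180 stably carrying NF-kB-driven bla reporter. Compound exposure 5 hr, 37 C, 5% CO2.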

[4] = qHTS assay to identify small molecule agonists of the NFkB signaling pathway - cell viability counter screen (AID 1159515); details: NFkB-bla ME-180 viability, CellTiter-Glo luminescence, 5 h; series mostly up to 61 µM; further: nearly all actives have a fitted effect of over 55% in size
Procedure, shortened: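 Read by CellTiter-Glo luminescence (30 min, room temperature) in the wells also used for the beta-lactamase FRET read. ME-180 NFkB-bla cells at 2,000 per well were plated overnight, then exposed to compound for 5 hr at 37 C.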

[5] = qHTS assay to identify small molecule agonists of the endoplasmic reticulum stress response signaling pathway (AID 1159516; active means well fitted activation curve with a large enough effect in the signal ratio in the repeat runs, not every such curve was filed as active; the % refers to the signal ratio); details: ESRE-bla HeLa, ER stress beta-lactamase reporter, 5 h; series mostly up to 61 µM
Procedure, shortened: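 Ratiometric FRET readout (405 nm excitation; 460 and 530 nm emission) of a beta-lactamase gene driven by the ER stress response element, after 2 hr substrate loading. HeLa ESRE-bla cells were seeded overnight and treated with compounds for only 5 hr at 37 C.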

[6] = qHTS assay to identify small molecule agonists of the endoplasmic reticulum stress response signaling pathway - cell viability counter screen (AID 1159517); details: ESRE-bla HeLa viability, CellTiter-Glo luminescence, 5 h; series mostly up to 61 µM; further: nearly all actives have a fitted effect of over 50% in size
Procedure, shortened: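 Cytotoxicity of test compounds toward ESRE-bla HeLa cells was assessed after 5 hr exposure. The luminescent CellTiter-Glo signal was measured 30 min after reagent addition.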

[7] = molecular target: Nuclear receptor ROR-gamma (Homo sapiens) (UniProt P51449); assay: qHTS assay to identify small molecule antagonists of the retinoid-related orphan receptor gamma (ROR-gamma) signaling pathway (AID 1159521; active means well fitted curve in the direction sought with a large enough effect in the repeat runs; an effect the other way counts as inactive or inconclusive;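 further: CHO cells with doxycycline inducible ROR-gamma driving an RORE luciferase reporter; top concentration of the series differs between compounds; nearly all actives have a fitted effect of over 50% in size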); details: Tet-on RORgamma CHO cells, RORE-luciferase, 16 h; series mostly up to 92.4 µM
Procedure, shortened: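 Screening format: cell-based luciferase reporter in CHO cells with doxycycline-inducible RORγ. Compound pre-exposure lasts 2 h, doxycycline is 1 uM final, induction runs 16 h at 37 C, and ONE-Glo luminescence is read.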

[8] = qHTS assay to identify small molecule agonists of the AP-1 signaling pathway - cell viability counter screen (AID 1159525); details: ME-180 AP-1-bla cells viability, ATP luminescence, 5 h; series mostly up to 76.8 µM; further: nearly all actives have a fitted effect of over 55% in size
Procedure, shortened: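 Each titration point was normalised to DMSO and tetra n-octyl ammonium bromide controls. The read was Cell Titer Glo luminescence after 30 min at RT, following 5 h compound exposure of ME-180 AP-1-bla cells at 37 °C.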

[9] = qHTS assay to identify small molecule antagonists of the retinoid-related orphan receptor gamma (ROR-gamma) signaling pathway - cell viability counter screen (AID 1159520; active means well fitted curve in the direction sought with a large enough effect in the repeat runs; an effect the other way counts as inactive or inconclusive; further: nearly all actives have a fitted effect of over 50% in size); details: Tet-on RORgamma CHO cells viability, ATP luminescence, 16 h; series mostly up to 92.4 µM
Procedure, shortened: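 Tet-on ROR gamma CHO cells (1,000/well) were plated 4 hr, given compounds in DMSO for 2 hr at 37 C, then induced with 1 uM final doxycycline for 16 hr. Viability was read as ATP by CellTiter-Glo luminescence after 30 min.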

[10] = qHTS assay to identify small molecule agonists of the AP-1 signaling pathway (AID 1159526); details: ME-180 (cervical carcinoma) AP-1-bla reporter, beta-lactamase FRET ratio, 5 h; series mostly up to 76.8 µM

Measured: Potency

CCN(CCCc1ccccc1)CCCc1ccccc1
inactive: [1] | [2] | [3] | [4] | [5] | [6] | [7] | [8]

CC1CN(c2ccccc2)NC1=O (centres undefined)
inactive: [3] | [4] | [5] | [6] | [7] | [8]

CN(C)CCOc1ccccc1Cc1ccccc1
inactive: [1] | [2] | [3] | [4] | [6] | [9] | [7] | [8]

CCCCNc1ccc(C(=O)OCCN(CC)CC)cc1
inactive: [1] | [2] | [3] | [4] | [5] | [6] | [7] | [8]

CCN(CC)CC1CCCCN1CC(=O)N1c2ccccc2C(=O)Nc2cccnc21 (centres undefined)
inactive: [1] | [2] | [3] | [4] | [5] | [6] | [7] | [8]

Nc1ccc(Oc2ccc(N)c(N)c2)cc1
inactive: [1] | [3] | [4] | [5] | [6] | [8]

O=[N+]([O-])c1nccn1CO[C@@H](CO)[C@H](O)CO
inactive: [1] | [2] | [3] | [4] | [5] | [6] | [10]

CCCCc1ccc2nc(NC(=O)OC)[nH]c2c1
inactive: [1] | [2] | [3] | [4] | [5] | [6] | [9]

Cc1ccccc1C(=O)Nc1ccc(C(=O)N2CCCC(O)c3cc(Cl)ccc32)c(C)c1 (centres undefined)
inactive: [2] | [3] | [4] | [5] | [6] | [7] | [8]

CS(=O)(=O)c1ccc([C@@H](O)[C@@H](CF)NC(=O)C(Cl)Cl)cc1
inactive: [1] | [3] | [4] | [5] | [6] | [8] | [10]

CC(C)(C)c1ccc(OC(=O)c2ccccc2O)cc1
inactive: [3] | [4] | [6] | [9] | [7] | [8]

CCN(O)CC
inactive: [1] | [2] | [3] | [4] | [5] | [6] | [9]

CCCCCCOc1ccc(N)cc1
inactive: [2] | [3] | [4] | [5] | [6] | [8]

CCOc1ccc2nc(N)sc2c1
inactive: [1] | [2] | [3] | [4] | [5] | [6] | [10]

CN1CCN(c2c(F)cc3c(=O)c(C(=O)O)cn4c3c2SCC4)CC1
inactive: [1] | [2] | [3] | [4] | [5] | [6] | [8] | [10]

CN1CCN(C2=Nc3ccccc3Oc3ccc(Cl)cc32)CC1
inactive: [1] | [2] | [3] | [4] | [5] | [6] | [7] | [8]

CC1=C2[C@H](/C=C(\C)C(=O)O)CC[C@@H](C)[C@H]2CC1
inactive: [1] | [2] | [3] | [4] | [5] | [6] | [8]

Cc1ccc(C=O)s1
inactive: [1] | [2] | [3] | [4] | [5] | [6] | [8]

C1CCOC1
inactive: [1] | [3] | [4] | [5] | [6] | [8] | [10]

CC1=NN(c2cc(Cl)c(S(=O)(=O)O)cc2Cl)C(=O)C1N=Nc1ccc(S(=O)(=O)O)cc1 (centres undefined)
inactive: [1] | [2] | [3] | [4] | [5] | [6] | [8]

Cc1cc2nc(N)sc2cc1C
inactive: [1] | [2] | [3] | [4] | [5] | [6] | [7] | [8]

CC(C)=CCCC(C)CCOC=O (centres undefined)
inactive: [2] | [3] | [4] | [5] | [6] | [8]

COc1nc(C)nc(NC(=O)NS(=O)(=O)c2ccccc2OCCCl)n1
inactive: [1] | [2] | [3] | [4] | [6] | [9] | [8] | [10]

CCN(CC)C(=O)N(CC)CC
inactive: [1] | [2] | [3] | [4] | [6] | [9] | [8] | [10]

O=C(O[C@@H](C(=O)O)[C@@H](OC(=O)c1ccccc1)C(=O)O)c1ccccc1
inactive: [1] | [2] | [3] | [4] | [6] | [9] | [8] | [10]

Cc1ccc(C(C)C)cc1O
inactive: [1] | [2] | [3] | [4] | [6] | [9] | [8]

CCCCCOc1ccc(C2SC(=O)NC2=O)cc1OCC (centres undefined)
inactive: [3] | [4] | [6] | [9] | [7] | [10]

C=CCCCCCCCCO
inactive: [1] | [4] | [5] | [6] | [8] | [10]

CCOC(=O)COc1ccc2c(c1)CC(NCC(O)c1cccc(Cl)c1)CC2 (centres undefined)
inactive: [1] | [3] | [4] | [6] | [9]

CCCCNc1cc(C(=O)O)cc(S(N)(=O)=O)c1Oc1ccccc1
inactive: [1] | [2] | [3] | [4] | [6] | [8] | [10]

COc1ccc(Nc2ccc(OC)cc2)cc1
inactive: [1] | [2] | [3] | [4] | [6] | [9] | [7] | [8]
